Screening results (PubChem)
Most compounds without a hit are left out; they make up all but 9.6% or so of the library.
USP30 inh = blocks human USP30 ubiquitin-rhodamine cleavage. Q70CQ3. purified USP30, Ub-rhodamine cleavage fluorescence. actives 5.3% (n = 47,000). inhibition, % at 25 µM. AID 1645860
USP17 block = inhibitors of human USP17 deubiquitinase. inhibition, % at 50 µM. A8MUK1. actives 6.5% (n = 47,000). purified USP17, Ub-rhodamine cleavage fluorescence, 3 h
Target sequence (A8MUK1 whole entry, looked up): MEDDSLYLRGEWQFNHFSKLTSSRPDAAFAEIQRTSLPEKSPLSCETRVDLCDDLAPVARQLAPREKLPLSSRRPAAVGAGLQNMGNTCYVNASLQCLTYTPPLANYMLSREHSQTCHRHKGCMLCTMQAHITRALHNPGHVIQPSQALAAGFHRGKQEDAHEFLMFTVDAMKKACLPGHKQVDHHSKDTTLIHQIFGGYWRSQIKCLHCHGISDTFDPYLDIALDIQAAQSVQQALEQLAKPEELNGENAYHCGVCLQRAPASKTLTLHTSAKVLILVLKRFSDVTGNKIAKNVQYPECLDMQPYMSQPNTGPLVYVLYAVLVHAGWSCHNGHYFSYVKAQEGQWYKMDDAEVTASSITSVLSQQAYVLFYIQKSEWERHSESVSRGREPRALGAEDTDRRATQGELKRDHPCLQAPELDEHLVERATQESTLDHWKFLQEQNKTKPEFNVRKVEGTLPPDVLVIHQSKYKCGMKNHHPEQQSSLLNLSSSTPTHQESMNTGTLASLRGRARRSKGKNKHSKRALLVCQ
Of the large screens only hits and unclear results are named; the others gave an inactive call. No stated cut-off is given here; in the data, active means inhibition above about 30%; inactive means the rest.

CCOc1cc(CN2CCC(C(=O)NCc3ccccc3Cl)CC2)ccc1O	none
Cc1ccc(NC(=O)COc2ccc3oc4c(c3c2)CCCC4)cc1	USP30 inh 38
Cc1ccc(S(=O)(=O)NCc2nc(-c3ccccc3)oc2C)c(C)c1	none
Cc1cnc(NC(=O)c2cc3cc(Cl)ccc3o2)s1	none
Clc1cncc(Oc2nc(-c3cccnc3)nc3ccccc23)c1	USP17 block 62.6
Cc1cc(O)c2c3c(c(O)cc2c1)C(=O)c1c(O)cccc1C3=O	USP17 block 63.2
Cn1c2ccccc2c(=O)c2c(=O)n(C3CCCCC3)c(-c3ccc([N+](=O)[O-])cc3)nc21	none
CCC(Cc1ccccc1)NC(=O)c1cc2sc(Cl)cc2n1C (stereo not drawn)	none
COc1ccc(OCn2ccc(C(=O)Nc3cnn(C)c3C)n2)cc1	none (no result: USP17 block)
c1ncc(-c2ccc(-c3noc([C@@H]4CCCN4C4CCOCC4)n3)cn2)cn1	none
CCOc1ccc(-c2nnn(CC(=O)N3CCCCC3)n2)cc1	none
c1ccc2c(c1)CCc1c-2nc2ccccc2c1N1CCOCC1	USP17 block 72
COc1cc(OC)c(C(=O)OCC(=O)Nc2ccccc2Oc2ccccc2)cc1OC	none
O=C(Nc1nccn(-c2ccc3c(c2)CCC3)c1=O)c1ccccc1	none
Cc1ccc2c(c1)c(=O)c(C(=O)c1ccccc1)cn2CC(=O)Nc1ccccc1	USP17 block 59
COc1ccc(Nc2ncc3c(n2)CCN(Cc2ccc(OC)c(OC)c2)C3)c(OC)c1	none
CCCNc1cc(N2CCCC(CCC(=O)N3CCCCC3)C2)ncn1 (stereo not drawn)	none
COc1ccc(NC(=O)C(C)n2c(=O)cc(-c3ccccc3)c3c(C)nn(C)c32)cc1OC (stereo not drawn)	USP30 inh 31
COc1cccc2c1C(=O)c1ccc3c(c1C2=O)C(=O)C[C@@H](C)[C@@H]3O	USP17 block 44.5
Cc1ccc(C(=O)N2CCC(Oc3ccc(C(=O)N4CCOCC4)cn3)CC2)cc1	none
Cc1ccccc1CNC(=O)c1cn(C)nc1S(=O)(=O)N1CCCCC1	none
CCc1ccc(OCC(=O)Nc2cccc(-c3nc4ccccc4s3)c2)cc1	USP30 inh 36
Clc1ccc(CNC2CCCc3ccccc32)c(Cl)c1 (stereo not drawn)	none
CC(C)CNC(=O)[C@H]1C[C@@H]2CN(S(=O)(=O)C3CC3)C[C@H]1O2	none
CC1Cc2nc3ccccc3n2CCN1C(=O)c1ccc(F)cc1 (stereo not drawn)	none
Cc1noc(C)c1S(=O)(=O)Nc1ccc(C2CCc3nncn3C2)cc1 (stereo not drawn)	none
CCC(=O)c1c[nH]c(C(=O)NCCCn2ccnc2)c1	none
CCCCCCNc1ncnc2c1sc1nc(N3CCCC3)c3c(c12)CC(C)(C)OC3	none
O=C(Nc1cccc(Br)c1)c1cc(-c2cccnc2)n[nH]1	USP30 inh 70.9
CC(C)c1ccc(S(=O)(=O)N2CCCC(c3nc(-c4cccnc4)no3)C2)cc1 (stereo not drawn)	USP30 inh 82, USP17 block 52
O=C(COc1ccc2ccccc2c1)NCc1nnnn1-c1ccc(F)c(F)c1	USP17 block 47.6
Cc1ccc2nc(C(=O)N3CCOC(c4cc(N)cc(C)n4)C3)cn2c1 (stereo not drawn)	none
O=C(Cn1c(=O)c2c(ncn2C2CCCC2)n(Cc2ccccc2)c1=O)NCCc1ccc(F)cc1	none
Cc1cc(C)nc(SCC(=O)N(Cc2ccco2)C2(C(=O)Nc3c(C)cccc3C)CCCCC2)n1	USP30 inh 40, USP17 block 58
Cc1ccc2c(c1)N(C(=O)Cn1cc(S(=O)(=O)N3CCCCC3)ccc1=O)CCO2	none
COc1c2c(cc3cc(O)c4c(=O)cc(C)oc4c13)CCC2=O	USP17 block 59.6
Cn1c(C(=O)NCCc2ccco2)c(N2CCCC2=O)c2cc(F)ccc21	none
CN(c1ccccc1)S(=O)(=O)c1ccc(C(=O)Nc2ccccc2N2CCOCC2)cc1	none
c1ccc(Cc2nn3c(-c4cccnc4)nnc3c3ccccc23)cc1	USP17 block 61.9
COc1ccc2c(c1)CCc1c(C(=O)NCc3cccnc3)noc1-2	USP30 inh 52.9, USP17 block 47.0
CC(C)(C)c1ccc(NC(=O)Nc2ccccc2N2CCCCC2)cc1	none
CCN(C=C1NC(=O)c2ccccc2N1)CC(=O)Nc1cc(Cl)ccc1-n1cncn1	none
COc1ccc(N(C(=O)c2cccnc2)S(=O)(=O)c2cccc3cccnc23)cc1	none
